The values that follow come from PubChem BioAssay (Tox21).

A number with no mark means an inactive call. Inconclusive results are not listed. Calls of active or inactive are those of the source. Unless noted, the call rests on the fitted dose curve; in most records, active means well fitted curve in the direction sought with a large enough effect in the repeat runs; inconclusive means weak or mixed curves; inactive means no such curve, though single readings can be large; an effect the other way counts as inactive or inconclusive.

Assay [1] is described as follows: qHTS assay to identify small molecule antagonists of the androgen receptor (AR) signaling pathway using the MDA cell line in the presence of 0.5 nM R1881 - cell viability counter screen (AID 1259242). Further: nearly all actives have a fitted effect of over 45% in size. The essentials: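 Viability of MDA-kb2 cells was multiplexed with the luciferase AR readout; after 16 hr with compounds and R1881 at 0.5 nM final, CellTiter-Fluor fluorescence was recorded.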

In assay [2] the target is Estrogen receptor (Homo sapiens) (UniProt P03372). The assay can be described thus: qHTS assay to identify small molecule antagonists of the estrogen receptor alpha (ER-alpha) signaling pathway using the BG1 cell line in the presence of 0.1 nM 17-beta-estradiol (AID 1259244). Further: nearly all actives have a fitted effect of over 50% in size. The method, boiled down: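 Estradiol at 0.1 nM (final) stimulates the endogenous ER-alpha of VM7Luc4E2 cells carrying an ERE-driven luciferase; compounds are co-incubated 22 h at 37C and luciferase output quantified by luminescence.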
On the technique in general: qHTS replaces the single test concentration by a dilution series.

The nature of assay [3]: qHTS assay to identify small molecule phospholipidosis (PLD) inducers (AID 1259344; active means well fitted curve in the direction sought with a large enough effect; an effect the other way counts as inactive or inconclusive). The essentials:
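HepG2 cells on collagen I, attached 4 h at 37 C, were co-treated with compound and LipidTOX Red dye for 24 h at 37 C, then fixed with paraformaldehyde plus Hoechst 33342 and imaged by high-content microscopy for phospholipid accumulation.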

Assay [4] in a line: qHTS assay to identify small molecule HDAC inhibitors (AID 1259364).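 Further: wild-type HCT-116 cells with endogenous class I/II HDAC activity; top concentration of the series differs between compounds; nearly all actives have a fitted effect of over 45% in size.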 The essentials: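 Read-out: luminescence of HDAC-Glo I/II reagent, 30 min RT, reflecting class I/II deacetylase activity in whole HCT-116 cells pre-exposed 2 h to DMSO-dissolved compounds.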
Assay [5] is described as follows: qHTS assay to identify small molecule HDAC inhibitors - cell viability counter screen (AID 1259365). Further: series mostly up to about 92 µM; nearly all actives have a fitted effect of over 50% in size. The essentials:
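Following a 2hr exposure of overnight-plated wild-type HCT-116 cells to DMSO-delivered compounds, CellTiter-Glo was added and luminescence recorded after 30min at room temperature.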

The nature of assay [6]: qHTS assay to identify small molecule agonists of the sonic hedgehog signaling (Shh) pathway (AID 1259368; calls by dose curve;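 further: NIH/3T3-derived 3T3Gli1-Luc cells carrying a stable Gli1-driven firefly luciferase reporter; series mostly up to about 92 µM; nearly all actives have a fitted effect of over 15% in size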). The essentials:
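A Gli1 transcriptional response element controlled firefly luciferase in 3T3Gli1-Luc cells. Compounds and a positive control were added 4 hr after plating, and cells were incubated a further 24 hr at 37 C before luminescence detection.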

Assay [7] deals with Estrogen receptor beta (Homo sapiens) (UniProt Q92731). Nature of the assay: qHTS assay to identify small molecule antagonists of the estrogen receptor beta (ER-beta) signaling pathway (AID 1259378; active means well fitted inhibition curve with a large enough effect in the signal ratio in the repeat runs, not every such curve was filed as active; the % refers to the signal ratio). The method, boiled down:
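ER-beta-UAS-bla HEK293T (GripTite) cells in 2% charcoal-stripped FBS medium were preincubated 6 hr at 37C, dosed with compound, then stimulated with 1 nM E2 (final) for 16 hr; beta-lactamase reporter read by B/G FRET fluorescence after 2 hr substrate loading.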

Assay [8] is described as follows: qHTS assay to identify small molecule agonists of the androgen receptor (AR) signaling pathway in the presence of an antagonist - cell viability counter screen (AID 1259379).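 Further: MDA-kb2 human breast cancer cells carrying an MMTV luciferase reporter; series mostly up to about 92 µM; nearly all actives have a fitted effect of over 25% in size.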 The method, boiled down:
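Seed MDA-kb2 at 3,000 cells/well; incubate 5 hr, 37C, 0% CO2. Add nilutamide to 3.0uM final, then pin compounds at 15 concentrations. Incubate 16 hr. Add CellTiter-Fluor at 15 hr, read fluorescence after 1 hr.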

Assay [9] can be described thus: qHTS assay to identify small molecule antagonists of the estrogen receptor beta (ER-beta) signaling pathway - cell viability counter screen (AID 1259382). Further: series mostly up to about 92 µM; nearly all actives have a fitted effect of over 55% in size. The method, boiled down: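 In this multiplexed counter screen, cells were seeded at 2,000 per well in medium with 2% charcoal-stripped FBS and incubated 6 hr before compound and 1nM final E2 were added. Sixteen hours later, ATP-based luminescence reported viability.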

Assay [10] is described as follows: qHTS assay to identify small molecule agonists of the estrogen receptor alpha (ER-alpha) signaling pathway in the presence of an antagonist - cell viability counter screen (AID 1259386).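 Further: cells exposed to compounds for 22 h at 37 °C before the viability read; nearly all actives have a fitted effect of over 30% in size.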 Further: potency means the concentration at half of the fitted maximal effect. The essentials:
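Viability counter screen using VM7Luc4E2 (full-length ER-alpha, four ERE-luciferase). The cells were treated with compounds alongside ICI-182,780 10.0nM for 22hr, and live-cell protease fluorescence was quantified with CellTiter-Fluor.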

The nature of assay [11]: qHTS assay to identify small molecule agonists of the sonic hedgehog signaling (Shh) pathway - cell viability counter screen (AID 1259366). Further: nearly all actives have a fitted effect of over 50% in size. The essentials: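 After a 4hr attachment at 37C, NIH/3T3 cells bearing an integrated Gli1-driven luciferase reporter were dosed with compounds. Treatment lasted 24hr, with the final hour including CellTiter-Fluor for a fluorescence viability measurement.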

The nature of assay [12]: qHTS assay to identify small molecule antagonists of the sonic hedgehog signaling (Shh) pathway - cell viability counter screen (AID 1259367). Further: nearly all actives have a fitted effect of over 55% in size. The essentials: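 NIH/3T3-derived Gli1-Luc reporter cells (2,000 per well) rested 4 hr at 37 C, then received DMSO compounds plus conditioned medium. After 23 hr of treatment, CellTiter-Fluor was added for 1 hr at 37C and fluorescence read.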

A short description of assay [13]: qHTS assay to identify small molecule antagonists of the sonic hedgehog signaling (Shh) pathway (AID 1259369; calls by dose curve; further: nearly all actives have a fitted effect of over 45% in size). The method, boiled down:
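For antagonist detection, the reporter line received test compounds together with conditioned medium, incubated 24hr at 37 C, 5% CO2, then luminescence was recorded following 30min room-temperature luciferase reagent incubation.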

A short description of assay [14]: qHTS assay to identify small molecule agonists of the estrogen receptor beta (ER-beta) signaling pathway - cell viability counter screen (AID 1259380). Further: nearly all actives have a fitted effect of over 30% in size. The method, boiled down: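 CellTiter-Glo read, 30 min RT, same wells as bla assay; cells ER-beta-UAS-bla HEK293T; 16 hr compound, 37C; medium 2% charcoal-stripped FBS.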
The target in assay [15] is Estrogen receptor (Homo sapiens) (UniProt P03372). Nature of the assay: qHTS assay to identify small molecule agonists of the estrogen receptor alpha (ER-alpha) signaling pathway in the presence of an antagonist (AID 1259383; calls by dose curve; further: top concentration of the series differs between compounds; nearly all actives have a fitted effect of over 15% in size). The essentials: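 Stably transfected VM7Luc4E2 reporter cells, kept 5 days in charcoal-stripped serum, received ICI-182,780 at 10.0nM final before compound addition. Following 22hr incubation at 37C and 5% CO2, luciferase signal was read by luminescence.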

In assay [16] the target is Thyrotropin receptor (Homo sapiens) (UniProt P16473). The assay can be described thus: qHTS assay to identify small molecule antagonists of the thyroid stimulating hormone receptor (TSHR) signaling pathway (AID 1259385; calls by dose curve; further: nearly all actives have a fitted effect of over 20% in size; further: potency means the concentration at half of the fitted maximal effect). The method, boiled down: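 TSHR-HEK293 cells were plated and held 18 h at 37C/5% CO2, then given compound plus Ro20-1724 and stimulated with TSH at 1.5 ng/mL final. After 30 min at room temperature, cAMP was detected with cAMP-d2/anti-cAMP-cryptate (1 h) by fluorescence.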

Assay [17] can be described thus: qHTS assay to identify small molecule agonists or antagonists of the thyroid stimulating hormone receptor (TSHR) signaling pathway - wild type cell line counter screen (AID 1259384; calls by dose curve; further: potency means the concentration at half of the fitted maximal effect). The method, boiled down:
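Wild-type HEK293 cells were plated 18 h at 37 C/5% CO2, pin-dosed with compound plus Ro20-1724 medium, held 30 min at room temperature, then given cAMP-d2 and anti-cAMP-cryptate; fluorescence was read after 1 h. Fifteen concentrations, triplicate.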

The target in assay [18] is Estrogen receptor beta (Homo sapiens) (UniProt Q92731). The assay can be described thus: qHTS assay to identify small molecule agonists of the estrogen receptor beta (ER-beta) signaling pathway (AID 1259377; active means well fitted activation curve with a large enough effect in the signal ratio in the repeat runs, not every such curve was filed as active; the % refers to the signal ratio). The essentials: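 In HEK293T cells bearing a UAS-beta-lactamase reporter under ER-beta control, DMSO-delivered compounds were incubated for 16 hr at 37C. Activity was detected as fluorescence 2 hours after LiveBLAzer B/G FRET substrate addition.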

Assay [19] concerns the target Androgen receptor (Homo sapiens) (UniProt P10275). The assay can be described thus: qHTS assay to identify small molecule agonists of the androgen receptor (AR) signaling pathway in the presence of an antagonist (AID 1259381; calls by dose curve; further: nearly all actives have a fitted effect of over 15% in size). The method, boiled down:
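Test compounds at 15 concentrations were incubated for 16hr with MDA-kb2 reporter cells in presence of 3.0uM nilutamide (final). Signal: ONE-Glo luciferase luminescence.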
On the % scale 0 is the no-effect control and ±100 the full control effect.

Sequence of Estrogen receptor beta (Homo sapiens) (Q92731 whole entry, looked up): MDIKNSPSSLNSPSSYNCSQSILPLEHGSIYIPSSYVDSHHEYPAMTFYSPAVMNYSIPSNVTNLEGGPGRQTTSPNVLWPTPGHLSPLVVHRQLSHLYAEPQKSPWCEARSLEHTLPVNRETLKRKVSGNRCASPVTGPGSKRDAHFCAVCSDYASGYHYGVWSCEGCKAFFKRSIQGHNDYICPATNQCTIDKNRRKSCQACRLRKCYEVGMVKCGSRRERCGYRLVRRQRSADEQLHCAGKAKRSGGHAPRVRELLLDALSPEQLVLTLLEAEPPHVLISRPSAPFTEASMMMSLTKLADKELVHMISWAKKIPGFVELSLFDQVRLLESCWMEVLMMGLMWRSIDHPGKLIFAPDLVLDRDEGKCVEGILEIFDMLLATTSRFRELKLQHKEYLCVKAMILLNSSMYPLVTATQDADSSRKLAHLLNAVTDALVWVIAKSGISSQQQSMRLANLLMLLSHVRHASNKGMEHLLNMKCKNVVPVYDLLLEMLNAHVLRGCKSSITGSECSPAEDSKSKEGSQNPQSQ
Sequence of Thyrotropin receptor (Homo sapiens) (P16473 whole entry, looked up): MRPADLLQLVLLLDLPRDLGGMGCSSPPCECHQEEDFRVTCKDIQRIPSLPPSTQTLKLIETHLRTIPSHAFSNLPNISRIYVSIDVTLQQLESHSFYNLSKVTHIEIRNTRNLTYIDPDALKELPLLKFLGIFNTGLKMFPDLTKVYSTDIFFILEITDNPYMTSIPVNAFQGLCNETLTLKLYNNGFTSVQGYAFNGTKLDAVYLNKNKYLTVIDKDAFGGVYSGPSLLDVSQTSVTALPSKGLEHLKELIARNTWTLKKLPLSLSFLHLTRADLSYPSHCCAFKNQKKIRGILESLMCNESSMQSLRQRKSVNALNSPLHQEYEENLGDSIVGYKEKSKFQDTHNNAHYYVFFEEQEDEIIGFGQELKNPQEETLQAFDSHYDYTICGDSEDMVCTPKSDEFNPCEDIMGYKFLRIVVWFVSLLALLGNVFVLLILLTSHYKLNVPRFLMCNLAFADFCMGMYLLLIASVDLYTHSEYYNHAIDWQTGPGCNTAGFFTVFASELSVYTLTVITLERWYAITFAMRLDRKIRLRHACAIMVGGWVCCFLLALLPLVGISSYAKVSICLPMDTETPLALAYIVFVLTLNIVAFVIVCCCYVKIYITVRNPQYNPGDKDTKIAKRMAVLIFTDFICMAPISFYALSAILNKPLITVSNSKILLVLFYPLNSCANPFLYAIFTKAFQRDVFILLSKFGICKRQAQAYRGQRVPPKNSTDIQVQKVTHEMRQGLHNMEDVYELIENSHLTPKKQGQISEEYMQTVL
Sequence of Estrogen receptor (Homo sapiens) (P03372 whole entry, looked up): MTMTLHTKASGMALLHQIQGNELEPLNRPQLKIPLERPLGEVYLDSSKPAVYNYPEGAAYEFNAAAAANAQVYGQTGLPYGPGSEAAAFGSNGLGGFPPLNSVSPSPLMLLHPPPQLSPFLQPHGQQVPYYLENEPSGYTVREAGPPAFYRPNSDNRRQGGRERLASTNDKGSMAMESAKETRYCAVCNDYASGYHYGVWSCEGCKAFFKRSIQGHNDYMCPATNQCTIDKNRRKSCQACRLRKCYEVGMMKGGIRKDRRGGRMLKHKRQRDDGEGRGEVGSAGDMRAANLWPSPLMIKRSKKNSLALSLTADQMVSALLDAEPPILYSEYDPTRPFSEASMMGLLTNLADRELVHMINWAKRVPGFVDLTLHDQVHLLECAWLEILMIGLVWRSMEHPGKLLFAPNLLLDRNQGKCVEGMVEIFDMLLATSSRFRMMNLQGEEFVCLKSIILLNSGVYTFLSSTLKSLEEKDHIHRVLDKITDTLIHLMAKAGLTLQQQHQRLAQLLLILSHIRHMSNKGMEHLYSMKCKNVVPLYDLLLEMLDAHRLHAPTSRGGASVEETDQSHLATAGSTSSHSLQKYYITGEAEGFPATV
Sequence of Androgen receptor (Homo sapiens) (P10275 whole entry, looked up): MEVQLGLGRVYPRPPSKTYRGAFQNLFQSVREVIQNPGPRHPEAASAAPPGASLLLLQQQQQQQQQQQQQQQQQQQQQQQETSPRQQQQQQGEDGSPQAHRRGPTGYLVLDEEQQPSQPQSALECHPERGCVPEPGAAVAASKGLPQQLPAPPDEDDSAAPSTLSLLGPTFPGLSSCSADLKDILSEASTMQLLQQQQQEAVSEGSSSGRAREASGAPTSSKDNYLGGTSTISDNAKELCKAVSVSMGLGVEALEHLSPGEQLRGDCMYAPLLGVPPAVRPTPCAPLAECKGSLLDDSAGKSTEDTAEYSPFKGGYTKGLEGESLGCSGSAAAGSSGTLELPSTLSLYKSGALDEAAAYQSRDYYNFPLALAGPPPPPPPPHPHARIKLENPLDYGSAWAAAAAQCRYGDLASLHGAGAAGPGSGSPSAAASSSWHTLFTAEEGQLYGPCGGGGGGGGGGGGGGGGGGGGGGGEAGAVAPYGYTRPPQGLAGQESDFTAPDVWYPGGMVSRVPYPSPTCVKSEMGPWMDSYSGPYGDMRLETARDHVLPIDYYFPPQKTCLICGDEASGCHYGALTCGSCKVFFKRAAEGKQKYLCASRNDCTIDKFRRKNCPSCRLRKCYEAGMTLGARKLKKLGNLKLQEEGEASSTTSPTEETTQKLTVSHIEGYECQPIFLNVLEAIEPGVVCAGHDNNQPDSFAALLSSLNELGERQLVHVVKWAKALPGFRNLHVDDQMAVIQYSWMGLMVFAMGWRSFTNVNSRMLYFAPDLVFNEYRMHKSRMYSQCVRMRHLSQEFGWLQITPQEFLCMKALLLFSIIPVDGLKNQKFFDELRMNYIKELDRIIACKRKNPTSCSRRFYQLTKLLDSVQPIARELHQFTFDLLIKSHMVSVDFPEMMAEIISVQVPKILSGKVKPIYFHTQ

Consider `CCN(CC)C(=O)[C@@H]1C=C2c3cccc4[nH]cc(c34)C[C@H]2N(C)C1`, for which the result in [1], in assay [3], in assay [5] and in assay [6] was inactive. Also, the Potency entry in [2], in assay [4], in assay [7], in assay [8] and in assay [9] was “inactive” in each case. For the same compound, the Potency in [10] is 56.7 µM (active).
`Cc1ncc(CNC(=O)N(CCCl)N=O)c(N)n1`: the outcome in assay [1], in assay [3], in assay [5] and in assay [6] was inactive. Further, the Potency entry in assay [2], in assay [4], in assay [11], in assay [12], in assay [13] and in assay [8] was “inactive” throughout. For the same compound, the Potency entry in [14], in assay [9], in assay [15], in [16] and in assay [10] was “inactive” in each case.
Regarding `O=C1CN=C(c2ccccc2)c2cc([N+](=O)[O-])ccc2N1`, the result in [1], in assay [3], in assay [5] and in assay [6] was inactive. Further, the Potency entry in [2], in assay [4], in [11], in assay [12], in [13] and in assay [7] was “inactive” each time. Also, the Potency result in [8], in assay [14], in assay [9], in [17], in assay [16] and in assay [10] was “inactive” throughout.
With `COc1cc2c(cc1OC)[C@@]13CCN4CC5=CCO[C@H]6CC(=O)N2[C@H]1[C@H]6[C@H]5C[C@H]43`, the result in assay [1], in assay [3], in assay [5] and in [6] was inactive. For the same compound, the Potency entry in assay [2], in [4], in [8], in assay [9], in assay [15] and in assay [17] was “inactive” throughout. Besides, the Potency entry in assay [16] was “inactive”.
With `CCOP(=S)(OCC)SCSc1ccc(Cl)cc1`, the result in assay [1], in [5] and in assay [6] was inactive. Besides, the Potency entry in assay [2], in assay [4], in assay [11], in assay [12], in [13] and in assay [7] was “inactive” throughout. In addition, the Potency result in assay [8], in [14], in [9], in assay [17] and in [10] was “inactive” in each case. Also, the PLD induction in [3] was -3.38% [at 7.66 µM]. Besides, the Potency in assay [16] is 30.6 µM (active).
As for `C[C@@H]1CN(C2CCC(C#N)(c3ccc(F)cc3)CC2)CC[C@]1(C(=O)O)c1ccccc1` (some centres not stated), the outcome in assay [1], in [3], in assay [5] and in assay [18] was inactive. Further, the Potency entry in assay [2], in [11], in assay [12], in assay [13], in [7] and in assay [8] was “inactive” throughout. The Potency entry in assay [14], in assay [9], in assay [15], in assay [16] and in assay [10] was “inactive” throughout.
In the case of `COC(=O)c1c(C(F)F)nc(C(F)(F)F)c(C2=NCCS2)c1CC(C)C`, the outcome in assay [1], in assay [5], in assay [6] and in assay [18] was inactive. The Potency entry in assay [2], in [4], in assay [11], in assay [12], in assay [13] and in assay [7] was “inactive” each time. Besides, the Potency result in assay [8], in assay [14], in assay [19], in assay [9], in assay [17] and in [10] was “inactive” throughout.
Regarding `CC(=O)Nc1cc([As](=O)(O)O)ccc1O`, the outcome in [1], in assay [3], in assay [5], in assay [6] and in [18] was inactive. For the same compound, the Potency entry in assay [2], in assay [11], in [12], in assay [13], in [7] and in [8] was “inactive” in each case. The Potency result in [14], in [9], in [15] and in assay [10] was “inactive” throughout.
On to `CNCC(=O)c1ccc(O)c(O)c1`, for which the outcome in [1], in assay [5], in assay [6] and in assay [18] was inactive. The Potency result in assay [2], in assay [4], in [11], in assay [12], in assay [13] and in assay [7] was “inactive” in each case. Moreover, the Potency result in [8], in [14], in assay [9], in assay [15], in assay [16] and in assay [10] was “inactive” each time. For the same compound, the PLD induction in assay [3] was -2.28% [at 7.66 µM]. In addition, the Potency in assay [17] was 4.22 µM (active).
